Bioassay records: PubChem, The Scripps Research Institute Molecular Screening Center
FBW7 act: activators of human E3 ligase FBW7; 0.13% of 650,000 active; normalized activity (activation), % at 26.1 µM; AlphaScreen FBW7–phospho-cyclin E peptide binding, activator screen; Q969H0; in the data active = normalized activity above about 1.9%;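 note: purified mutant Fbw7 with reduced substrate affinity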
MITF inh: human MITF inhibition, primary screen. inhibition, % at 2.6 µM. AID 1259374. AlphaScreen MITF homodimerization, bead proximity signal. O75030. 0.91% of 650,000 active; in the data active = inhibition above about 50%
TEAD-YAP block: TEAD-YAP interaction inhibition; 1.4% of 640,000 active; HEK-TIYL cells, TEAD-Gal4/YAP UAS-luciferase luminescence; inhibition, % at 9.12 µM; in the data active = inhibition above about 32%
GPR151 activ: activates the human receptor GPR151. AID 1508602. PathHunter beta-arrestin GPR151 cells, luminescence. 1% of 650,000 active. activation, % at 11.2 µM. Q8TDV0; in the data active = activation above about 4.9%
Target sequence (Q8TDV0 whole entry, looked up): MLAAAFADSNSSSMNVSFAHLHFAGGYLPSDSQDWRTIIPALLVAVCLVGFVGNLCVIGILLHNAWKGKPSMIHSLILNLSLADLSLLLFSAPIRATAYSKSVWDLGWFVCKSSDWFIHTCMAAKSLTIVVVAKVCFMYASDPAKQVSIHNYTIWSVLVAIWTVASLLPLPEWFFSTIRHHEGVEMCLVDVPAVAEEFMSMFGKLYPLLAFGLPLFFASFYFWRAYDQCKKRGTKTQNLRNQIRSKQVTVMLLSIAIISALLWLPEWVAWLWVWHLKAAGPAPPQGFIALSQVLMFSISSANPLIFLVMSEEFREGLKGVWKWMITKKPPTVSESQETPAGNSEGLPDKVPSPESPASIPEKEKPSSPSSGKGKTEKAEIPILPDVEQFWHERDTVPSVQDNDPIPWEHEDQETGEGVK
MITF confirm: human MITF inhibition, confirmation. shares compounds with MITF inh. 16% of 4,700 active. inhibition, % at 2.6 µM. AID 1259372. AlphaScreen MITF homodimerization, biotin/His-MITF beads;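 active = inhibition above a cutoff derived from the DMSO control wells, cut at about 28% in these data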;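 note: inhibitors lower the bead chemiluminescence by keeping MITF from dimerizing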
AS interf DR: optically interferes with AlphaScreen signal in dose response; shares compounds with MITF inh; AID 1259373; IC50, µM; 6% of 480 active; AlphaScreen optical interference counterscreen, cell-free; call rule not given here
AS interf ctr: counter-screen: compounds optically interfering with AlphaScreen; shares compounds with MITF inh; LysRS AlphaScreen counterscreen, signal interference, triplicate; inhibition, % at 2.6 µM; 7.6% of 4,700 active;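 active = inhibition above a cutoff derived from the DMSO control wells, cut at about 30% in these data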
Hits are given with their value; n = inactive; x = no result shown. Shown are actives, neighbours in structure and some others; about 3.5% of the full set was active somewhere.

SMILES | FBW7 act | MITF inh | TEAD-YAP block | GPR151 activ | MITF confirm | AS interf ctr | others
CCC(C)c1ccccc1OCCCN1CCOCC1 (stereo not drawn) | n | 61 | n | n | n | n
CCOc1ccccc1C1C(C#N)=C(SCC(=O)Nc2ccc(Br)cc2)NC(=O)C1C(=O)OC (stereo not drawn) | n | 54 | n | n | n | n
CCOC(=O)c1ccc(NC(=S)NC2CC2)cc1 | n | n | n | n | x | x
COCCn1c(SCC#N)nnc1-c1ccccc1 | n | 65 | n | n | n | n
CN1CCCN(Cc2cccc3ccccc23)CC1 | n | 52 | n | n | n | n
CCOC(=O)C1CCN(C(=O)C2CCN(Cc3ccc(CC)cc3)CC2)CC1 | n | 61 | n | n | n | n
CN1CCN(C(=O)CN(c2ccc(Cl)cc2Cl)S(=O)(=O)c2ccccc2)CC1 | n | n | n | n | x | x
O=C(CSc1ccc(-c2ccccn2)nn1)c1ccccc1 | n | 53.0 | n | n | 88.0 | 100.3
COc1ccc(-c2csc(NC(=O)c3csc(C)c3)n2)cc1 | n | n | n | n | x | x
Cc1ccccc1CNC(=O)C(C)SCc1ccccc1 (stereo not drawn) | n | n | n | n | x | x
Clc1cc2c(c3ncccc13)OCN(Cc1ccccn1)C2 | n | 114 | n | n | 65 | 88
COc1cc(C2/C(=C(\O)c3ccc(Cl)cc3)C(=O)C(=O)N2c2nc3ccccc3s2)ccc1O (stereo not drawn) | n | n | n | n | x | x
CN1CCN(Cc2c3ccccc3cc3ccccc23)CC1 | n | 76 | n | n | n | n
CCCC(C)NS(=O)(=O)c1ccc(NC(C)=O)cc1 (stereo not drawn) | n | n | n | n | x | x
COC(CNC(=O)c1ccc2c(c1)N=C(C)c1ccccc1S2)OC | n | n | n | n | x | x
O=C(OC1CCOC1=O)c1ccc(S(=O)(=O)NCc2ccco2)cc1 (stereo not drawn) | n | 53.4 | n | n | 52.4 | n | AS interf DR=n
CCCCC(Sc1nc2cc3c(cc2c(=O)n1CCCC(=O)NCc1ccc2c(c1)OCO2)OCO3)C(=O)OCC (stereo not drawn) | n | n | n | n | x | x
c1ccc(-c2ccc(SCc3cccnc3)nn2)nc1 | n | 85.3 | n | n | 99.4 | 100.3
O=C(Nc1cccc(Oc2ccc(C(=O)O)c(C(=O)O)c2)c1)c1ccc([N+](=O)[O-])cc1 | n | n | n | n | x | x
CC(/C=C/c1ccc(N(C)C)cc1)=N\N=C1/NC(=O)CC(C(=O)Nc2ccccc2)S1 (stereo not drawn) | n | n | n | n | x | x
O=C(COc1ccc(Br)cc1Cl)Nc1ccc2c(c1)OCO2 | n | n | n | n | x | x
COc1ccc(CN2CCC(N3CCCCC3)CC2)cc1 | n | 53.5 | n | n | n | n
CCOc1cc(CN2CCC(C(=O)NCC3CCCO3)CC2)ccc1O (stereo not drawn) | n | 58.3 | n | n | n | n
CC1=CC2=NC(=O)/C(=C\c3cc(C)n(-c4cccc(Cl)c4)c3C)C(=N)N2O1 | n | n | n | n | x | x
CC(=O)c1ccc(OCCCC(=O)NCc2ccco2)cc1 | n | n | n | n | x | x
SMILES | FBW7 act | MITF inh | TEAD-YAP block | GPR151 activ | MITF confirm | AS interf ctr | others
CC(NC(=O)C1CC1)C(c1cccs1)N1CCN(c2ccccc2F)CC1 (stereo not drawn) | n | n | n | n | x | x
O=C(Nc1ccc2c(c1)C(=O)NCCO2)c1ccc(Cl)cc1 | n | n | n | n | x | x
CCCCC(=O)NC(c1ccco1)c1cc([N+](=O)[O-])c2cccnc2c1O (stereo not drawn) | n | n | n | n | x | x
COc1cc(CN2CCN(Cc3ccccc3[N+](=O)[O-])CC2)cc(OC)c1O | n | 60 | n | n | n | n
CCOC(=O)c1c(-c2ccc(OC)cc2)csc1NC(=O)CN1CCOCC1 | n | 70.8 | n | n | n | n
CCCCN(C)C(=O)c1sc2ncn(CC(=O)N(CC)CC)c(=O)c2c1C | n | n | n | n | x | x
Cc1ccc(N[C@@H]2OC[C@@H](O)C(O)C2O)cc1N[C@@H]1OC[C@@H](O)C(O)C1O (stereo partly drawn) | n | 72 | n | n | 71 | n
CC(=O)Nc1cccc(NC(=O)COc2ccc(Oc3ccccc3)cc2)c1 | n | n | n | n | x | x
CCOc1ccc(CN2CCN(S(=O)(=O)c3ccc(OC)cc3)CC2)cc1 | n | 57 | n | n | n | n
Cc1ccc(OCCN(C)C)c([N+](=O)[O-])c1 | n | 50.6 | n | n | n | n
Cc1noc(C2CN(C(=O)c3ccc(-n4cccc4)cc3)C2)n1 | n | 55 | n | n | 53 | n | AS interf DR=n
CCCCN1C(=O)NC2NC(=O)NC21 (stereo not drawn) | n | 94.3 | n | n | 85.8 | 54.3
CO[C@@H]1COC(=O)C/C=C/[C@@H](C)[C@H](OC)COC(=O)[C@H](COCc2ccccc2)NC(=O)C/C=C/[C@H]1C | n | n | x | n | x | x
O=C(c1ccc(F)cc1)N1CCN(Cc2cccnc2)CC1 | n | 72 | n | n | n | n
CCCOCc1ccc(O)c2ncccc12 | n | 81 | n | n | 80 | 100
CCN(CC)CCN(C)Cc1ccc([N+](=O)[O-])cc1 | n | 73 | n | n | n | n
CCOC(=O)c1c(NC(=O)COc2ccc(CC)cc2)sc2c1CCC2 | n | n | n | n | x | x
NC1(C(Cl)(Cl)Cl)Oc2ccccc2O1 | n | 84 | n | n | 114 | n | AS interf DR=n
O=C(N1CCNCC1)C1(c2ccc(Cl)cc2)CCCC1 | n | n | n | n | x | x
COc1cccc(CN2CCN(Cc3cccc(OC)c3)C(CCO)C2)c1 (stereo not drawn) | n | n | n | n | x | x
Cc1c(C(=O)N2CCC(C(N)=O)(N3CCCCC3)CC2)sc2ncnc(N3CCc4ccccc4C3)c12 | n | n | n | n | x | x
O=[N+]([O-])c1ccc(Nc2nc(-c3ccncc3)cs2)cc1 | n | 51 | n | n | n | n
Brc1ccc(-c2nnc3sc(CN4CCCCC4)cn23)cc1 | n | 67 | n | n | n | n
COc1ccc(C(=O)NC(=O)N2CCCCC2)cc1 | n | n | n | n | x | x
COCCNC(=O)/C(C#N)=C/c1cn(CC(N)=O)c2ccccc12 | n | n | n | n | x | x
SMILES | FBW7 act | MITF inh | TEAD-YAP block | GPR151 activ | MITF confirm | AS interf ctr | others
COc1ccccc1/C=C/C1=NC(=C\c2ccc(OC(C)=O)c(OC)c2)/C(=O)O1 | n | n | n | n | x | x
CCn1nc(-c2cccc(Cl)c2)nc2c(=O)n(C)c(=O)nc1-2 | n | n | n | n | x | x
C(=N\Nc1nn[nH]n1)/c1ccc2c(c1)OCO2 | n | n | n | n | x | x
O=C(COc1ccc(Br)cc1)NCc1nc(-c2ccc(Cl)cc2)no1 | n | 56 | n | n | n | n
CCCC(CCC)C(=O)NCCS(=O)(=O)N1CCN(c2ncccn2)CC1 | n | n | n | n | x | x
O=C(Cc1cn(-c2ccc(Cl)nn2)c2ccccc12)NCc1ccccc1 | n | 72 | n | n | n | n
COc1ccccc1NS(=O)(=O)c1ccccc1 | n | n | n | n | x | x
C/C=C/c1ccc(OCCCCN2CCN(CC)CC2)c(OC)c1 | n | 74.2 | n | n | n | n
CCN(C(=O)c1cnc2n(c1=O)CCS2)c1ccccc1 | n | 51.4 | n | n | n | n
O=C(CSc1nnc(-c2ccncc2)o1)Nc1ccc(F)cc1 | n | n | n | n | x | x
O=C(Nc1ccc(Cl)cn1)C12CC3CC(CC(C3)C1)C2 | n | n | n | n | x | x
O=C(Cn1nnc(-c2ccccc2NC(=O)C2CC2)n1)Nc1ccccc1 | n | n | n | n | x | x
COc1ccc(Br)cc1CN1CCN(Cc2cccnc2)CC1 | n | 59 | n | n | n | n
O=C(CCc1ccco1)Nc1ccc(-c2cn3c4c(nnc3n2)CCCC4)cc1 | n | 72 | n | n | 58 | n | AS interf DR=n
